Experiment [1] addresses Bile acid receptor (Homo sapiens) (UniProt Q96RI1). The experiment can be described thus: qHTS assay for small molecule antagonists of farnesoid X receptor signaling (AID 588526). Further: potency means the concentration at half of the fitted maximal effect. The essentials: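 Beta-lactamase reporter antagonist mode: HEK293T FXR-UAS-bla cells, titrated compound, CDCA stimulation, 16 h 37 C, CCF4 dye 2 h RT. Data normalized to CDCA 50 uM and DMSO; Hill-fit IC50.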
On the technique in general: qHTS replaces the single test concentration by a dilution series.

Experiment [2] shares this target. As to the kind of experiment: qHTS assay for small molecule agonists of farnesoid X receptor signaling (AID 588527).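 Further: series mostly up to about 77 µM; 0% = vehicle basal and 100% = reference agonist.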 Conditions: HEK293T FXR-UAS-bla, beta-lactamase ratio, 16 h; activation: stronger effect = higher value. Put shortly: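 Read-out: beta-lactamase reporter fluorescence with CCF4 substrate in GeneBLAzer FXR-UAS-bla HEK293T cells, after 16 h compound exposure at 37 C. Response scaled between DMSO basal (0%) and chenodeoxycholic acid at 100 uM (100%).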

Experiment [3] has as its target Glucocorticoid receptor (Homo sapiens) (UniProt P04150). As to the kind of experiment: qHTS assay for small molecule agonists of glucocorticoid receptor signaling (AID 588532; active means well fitted curve in the direction sought with a large enough effect in the signal ratio, with a control signal flat; the % refers to the signal ratio;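 further: 100% = dexamethasone at 0.1 µM and 0% = DMSO only wells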). Particulars: HeLa MMTV-bla, beta-lactamase ratio, agonist, 18 h; activation: stronger effect = higher value, percent of dexamethasone control, DMSO zero. The essentials: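 Quantitative HTS using CellSensor MMTV-bla HeLa cells in charcoal/dextran-treated serum; compounds tested up to 92 uM. After 18 h at 37 C, CCF4 dye reported reporter induction.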

Experiment [4] has the same target. The experiment can be described thus: qHTS assay for small molecule antagonists of glucocorticoid receptor signaling (AID 588533; active means well fitted inhibition curve with a large enough effect in the signal ratio, with a control signal flat, not every such curve was filed as active; the % refers to the signal ratio;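 further: cells stimulated with 2 nM dexamethasone as agonist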; further: potency means the concentration at half of the fitted maximal effect). The essentials: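 Antagonist-mode qHTS: compound titrations added to GRE-bla HeLa cells, then dexamethasone 2 nM final; 18 h, 37 C. CCF4 FRET fluorescence normalized to dexamethasone and DMSO; IC50 from Hill fit.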
Experiment [5] can be described thus: qHTS assay for small molecule antagonists of peroxisome proliferator-activated receptor delta signaling (AID 588535; active means well fitted inhibition curve with a large enough effect in the signal ratio, with a control signal flat, not every such curve was filed as active; the % refers to the signal ratio;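 on max response: cells co-treated with a PPAR-delta agonist as stimulator during compound exposure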). Particulars: HEK293T PPARd-UAS-bla, beta-lactamase FRET ratio, 18 h; 460 nm channel. Put shortly:
(§1)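 HEK293T PPAR-delta-UAS-bla cells, 4000/well, 2% charcoal/dextran FBS; 5 h 37 C; cpd titration; 18 h 37 C; CCF4 2 h RT; FI 460/530 nm; Hill fit → IC50, efficacy.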

For experiment [6], the target named is Peroxisome proliferator-activated receptor delta (Homo sapiens) (UniProt Q03181). The experiment is described as above. Put shortly:
as §1

The target of experiment [7] is Vitamin D3 receptor (Homo sapiens) (UniProt P11473). The experiment can be described thus: qHTS assay for small molecule agonists of vitamin D receptor signaling (AID 588543).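 Further: 0% = DMSO basal and 100% = reference agonist control.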 The essentials: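 VDR-UAS-bla HEK293T cells, 2000/well, 2% charcoal-stripped FBS; compound titration 16 h at 37 C; CCF4 beta-lactamase ratio read. Normalized to 50 nM 1-alpha,25-dihydroxyvitamin D3 (100%) and DMSO; Hill fit gives EC50, efficacy.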
Sequence of Vitamin D3 receptor (Homo sapiens) (P11473 whole entry, looked up): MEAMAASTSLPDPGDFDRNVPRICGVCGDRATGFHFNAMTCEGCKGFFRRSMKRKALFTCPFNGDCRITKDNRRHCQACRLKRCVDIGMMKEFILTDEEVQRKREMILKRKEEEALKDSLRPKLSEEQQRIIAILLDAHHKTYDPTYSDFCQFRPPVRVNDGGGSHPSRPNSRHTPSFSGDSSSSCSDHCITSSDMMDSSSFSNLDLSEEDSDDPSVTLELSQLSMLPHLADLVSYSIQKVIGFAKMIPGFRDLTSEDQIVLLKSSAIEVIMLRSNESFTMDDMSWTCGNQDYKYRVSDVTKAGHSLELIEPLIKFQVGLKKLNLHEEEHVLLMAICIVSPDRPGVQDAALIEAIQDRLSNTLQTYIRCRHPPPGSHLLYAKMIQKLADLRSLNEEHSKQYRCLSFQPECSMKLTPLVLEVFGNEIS

Experiment [8] is described as follows: qHTS assay for small molecule activators of the nuclear factor-kappa B (NF-kB) signaling pathway (AID 651749; active means well fitted activation curve with a large enough effect in the signal ratio; the % refers to the signal ratio; further: series mostly up to about 77 µM; % of control where 0% means no effect). Conditions: NF-kB-bla ME-180 cells, beta-lactamase FRET ratio, 16 h; activation: stronger effect = higher value. The essentials: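 Readout: beta-lactamase reporter driven by an NF-kB response element, detected fluorescently as loss of FRET. Cells were the ME-180 line, treated 16 hr at 37C with pin-transferred compound.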

A short description of experiment [9]: qHTS assay for small molecule activators of the human pregnane X receptor (PXR) signaling pathway (AID 720659; call rule not given here; further: 0% is about no effect).
Experiment [10] is described as follows: qHTS assay for small molecule agonists of the antioxidant response element (ARE) signaling pathway (AID 651741; active means well fitted activation curve with a large enough effect in the signal ratio; the % refers to the signal ratio; further: potency means the concentration at half of the fitted maximal effect; on activation: % of control where 0% means no effect). Put shortly:
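Quantitative HTS in HepG2 cells stably expressing an ARE-beta-lactamase reporter; 16 h compound exposure at 37 C, followed by 2 h room-temperature incubation with LiveBLAzer B/G FRET substrate and fluorescence measurement.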

Experiment [11] deals with Cytochrome P450 3A4 (Homo sapiens) (UniProt P08684). As to the kind of experiment: qHTS Assay for Activators of Cytochrome P450 3A4 (AID 885; active means well fitted curve in the direction sought with a large enough effect; an effect the other way counts as inactive or inconclusive; further: nearly all actives have a fitted effect of over 65% in size). Put shortly: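 Steps: enzyme/substrate mix dispensed; compound added, 10 min RT; NADPH regeneration solution added, 60 min RT; luciferin detection buffer stops reaction; 20 min later luminescence measured.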
Sequence of Cytochrome P450 3A4 (Homo sapiens) (P08684 whole entry, looked up): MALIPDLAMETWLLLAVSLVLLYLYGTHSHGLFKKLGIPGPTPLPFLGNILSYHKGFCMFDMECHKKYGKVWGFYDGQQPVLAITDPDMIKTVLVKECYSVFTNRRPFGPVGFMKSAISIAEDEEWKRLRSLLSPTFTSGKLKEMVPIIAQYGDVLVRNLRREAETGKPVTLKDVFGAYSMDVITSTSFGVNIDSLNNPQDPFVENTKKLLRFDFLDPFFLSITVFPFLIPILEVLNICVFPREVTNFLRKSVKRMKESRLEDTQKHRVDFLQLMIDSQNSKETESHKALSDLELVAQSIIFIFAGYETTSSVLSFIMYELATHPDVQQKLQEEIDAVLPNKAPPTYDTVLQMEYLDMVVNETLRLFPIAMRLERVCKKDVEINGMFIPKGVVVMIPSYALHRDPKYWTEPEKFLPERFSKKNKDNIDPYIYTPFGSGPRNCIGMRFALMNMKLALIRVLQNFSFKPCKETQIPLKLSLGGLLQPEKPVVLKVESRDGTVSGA
Experiment [12] is described as follows: Cell Viability - LYMP2-001 (AID 921; active means well fitted curve in the direction sought with a large enough effect; an effect the other way counts as inactive or inconclusive; further: potency means the concentration at half of the fitted maximal effect; nearly all actives have a fitted effect of over 70% in size). The essentials:
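Human lymphoblastoid LYMP2-001 cells, 2500 per well, in complete medium, treated 24 h at 37 C. Viability from cellular ATP by CellTiter-Glo luminescence; AC50 from Hill-equation fits of qHTS concentration-response.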

Experiment [13] in a line: MultiTox-Fluor Cytotoxicity Assay - LYMP1-002 - Live Cells (AID 955; active means well fitted curve in the direction sought with a large enough effect; an effect the other way counts as inactive or inconclusive;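 further: potency means the concentration at half of the fitted maximal effect; cells exposed to compound for 16 hours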). Put shortly: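 Read-out is live-cell protease activity (cell-permeant GF-AFC substrate, fluorescence Ex/Em=405/510), where a decrease indicates acute toxicity. Human lymphoblastoid cells were treated 16 hours at 37 C in a concentration series, and AC50 values came from standard Hill modelling.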
The nature of experiment [14]: MultiTox-Fluor Cytotoxicity Assay - LYMP1-002 - Dead Cells (AID 960; active means well fitted curve in the direction sought with a large enough effect; an effect the other way counts as inactive or inconclusive; further: potency means the concentration at half of the fitted maximal effect; nearly all actives have a fitted effect of over 60% in size). The essentials: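 LYMP1-002 cells 2500/well; 5 hr 37 C pre-incubation; compound 16 hr 37 C; MultiTox-Fluor reagent 60 min RT; dead-cell fluor Ex/Em 485/520. Norm. to DMSO (0%) vs 15 uM tetraoctylammonium bromide (100%); Hill AC50.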
A short description of experiment [15]: MultiTox-Fluor Cytotoxicity Assay - LYMP1-003 - Dead Cells (AID 961; active means well fitted curve in the direction sought with a large enough effect; an effect the other way counts as inactive or inconclusive; further: potency means the concentration at half of the fitted maximal effect; nearly all actives have a fitted effect of over 70% in size). The essentials:
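LYMP1-003 lymphoblastoid, 2500 cells/well, 5 hr settle then 16 hr cpd at 37 C; MultiTox-Fluor reagent 60 min RT; Ex/Em 485/520 dead-cell signal; norm. DMSO = 0%, 15 uM tetraoctylammonium bromide = 100%; Hill AC50.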

Experiment [16] is described as follows: Cell Viability - LYMP2-003 (AID 965; active means well fitted curve in the direction sought with a large enough effect; an effect the other way counts as inactive or inconclusive;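 further: potency means the concentration at half of the fitted maximal effect; cells exposed to compounds for 24 h before reading; nearly all actives have a fitted effect of over 50% in size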). The essentials:
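Human lymphoblastoid LYMP2-003 cells, 2500/well, exposed to compounds for 24 h at 37 C in complete medium. Viability read as intracellular ATP by CellTiter-Glo luminescence; AC50 from Hill-equation fits of qHTS concentration-response data.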

A short description of experiment [17]: Cell Viability - LYMP2-011 (AID 969; active means well fitted curve in the direction sought with a large enough effect; an effect the other way counts as inactive or inconclusive; further: potency means the concentration at half of the fitted maximal effect; nearly all actives have a fitted effect of over 60% in size). The essentials:
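2500 cells/well, 5 hr 37 C; compound added, 24 hr 37 C; CellTiter-Glo 30 min RT; luminescence. qHTS concentration-response, Hill-equation AC50. Tetraoctylammonium bromide positive control.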

Values joined by “and” are separate entries in the source; they are usually repeats but may differ in a detail not shown here. Identical values can stand only once. Inconclusive results are not listed. Active and inactive are the calls of the source. Unless noted, the call rests on the fitted dose curve.

Sequence of Glucocorticoid receptor (Homo sapiens) (P04150 whole entry, looked up): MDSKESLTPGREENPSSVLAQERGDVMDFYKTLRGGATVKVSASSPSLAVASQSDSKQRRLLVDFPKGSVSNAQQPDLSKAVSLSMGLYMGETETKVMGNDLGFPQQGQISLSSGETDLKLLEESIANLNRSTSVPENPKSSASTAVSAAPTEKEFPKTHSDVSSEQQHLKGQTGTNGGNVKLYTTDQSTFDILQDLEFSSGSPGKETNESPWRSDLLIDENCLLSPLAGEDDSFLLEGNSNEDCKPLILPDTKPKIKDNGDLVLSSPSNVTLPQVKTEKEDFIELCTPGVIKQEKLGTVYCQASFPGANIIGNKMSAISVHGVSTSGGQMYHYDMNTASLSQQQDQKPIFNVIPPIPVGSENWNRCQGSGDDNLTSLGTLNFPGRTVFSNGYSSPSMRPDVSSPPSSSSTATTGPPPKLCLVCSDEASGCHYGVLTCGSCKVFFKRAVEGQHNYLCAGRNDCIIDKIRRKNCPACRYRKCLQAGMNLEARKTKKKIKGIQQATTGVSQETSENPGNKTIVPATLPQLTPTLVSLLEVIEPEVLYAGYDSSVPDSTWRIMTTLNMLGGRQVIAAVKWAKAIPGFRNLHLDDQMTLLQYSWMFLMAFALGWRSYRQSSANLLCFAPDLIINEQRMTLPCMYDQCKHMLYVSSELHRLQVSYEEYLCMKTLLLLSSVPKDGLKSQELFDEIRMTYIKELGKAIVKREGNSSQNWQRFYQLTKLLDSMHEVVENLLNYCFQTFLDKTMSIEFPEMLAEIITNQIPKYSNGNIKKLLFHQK
Sequence of Bile acid receptor (Homo sapiens) (Q96RI1 whole entry, looked up): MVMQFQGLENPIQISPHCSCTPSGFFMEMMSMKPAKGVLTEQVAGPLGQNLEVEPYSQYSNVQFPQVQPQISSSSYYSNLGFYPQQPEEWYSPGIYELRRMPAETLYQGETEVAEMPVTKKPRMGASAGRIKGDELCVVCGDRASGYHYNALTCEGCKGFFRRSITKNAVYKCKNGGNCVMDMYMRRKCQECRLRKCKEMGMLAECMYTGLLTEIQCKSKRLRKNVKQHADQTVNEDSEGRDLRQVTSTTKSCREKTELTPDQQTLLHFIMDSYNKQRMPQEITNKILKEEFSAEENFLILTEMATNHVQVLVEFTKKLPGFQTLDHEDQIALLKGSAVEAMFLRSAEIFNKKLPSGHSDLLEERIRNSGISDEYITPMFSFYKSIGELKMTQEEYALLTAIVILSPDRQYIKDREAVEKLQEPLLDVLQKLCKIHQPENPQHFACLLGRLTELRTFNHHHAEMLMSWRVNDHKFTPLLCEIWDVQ
Sequence of Peroxisome proliferator-activated receptor delta (Homo sapiens) (Q03181 whole entry, looked up): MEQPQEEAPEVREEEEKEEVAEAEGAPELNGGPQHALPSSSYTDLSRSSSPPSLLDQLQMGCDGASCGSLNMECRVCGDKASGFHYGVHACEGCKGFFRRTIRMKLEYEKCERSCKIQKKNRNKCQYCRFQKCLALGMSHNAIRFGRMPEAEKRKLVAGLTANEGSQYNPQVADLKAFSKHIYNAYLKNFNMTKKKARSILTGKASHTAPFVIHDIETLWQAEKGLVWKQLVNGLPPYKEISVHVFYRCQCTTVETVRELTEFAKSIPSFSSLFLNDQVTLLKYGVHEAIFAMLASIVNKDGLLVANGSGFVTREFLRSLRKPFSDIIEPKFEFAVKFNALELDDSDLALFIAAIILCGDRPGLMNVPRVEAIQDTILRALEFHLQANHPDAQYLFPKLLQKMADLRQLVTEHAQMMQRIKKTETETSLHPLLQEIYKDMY

Turning to `CNC(=O)Oc1ccc(N(C)C)c(C)c1`, the Potency result in [1], in experiment [4] and in experiment [6] was “inactive” throughout. Besides, the activation in experiment [2] was 0.727% (inactive); in [3], -10.5% (inactive); in [8] it was -0.493% (inactive). In experiment [5], the max response was -23.4%. For the same compound, the compound was classed as inactive in experiment [7] and in [9].
Regarding `COC(=O)c1ccccc1CS(=O)(=O)NC(=O)Nc1nc(OC)cc(OC)n1`, the Potency result in [1], in [4], in experiment [6] and in experiment [10] was “inactive” in each case. The activation in experiment [2] is -0.439% (inactive); in experiment [3], -0.772% (inactive); in experiment [8] it was -0.866% (inactive). Besides, in experiment [5], the max response was -1.25%. Moreover, the call in experiment [7] and in [9] was inactive.
`CCOP(OCC)OCC`: in experiment [1], the Potency result was “inactive”. Moreover, the activation is -1.35% (inactive) in experiment [2] and -0.0576% (inactive) in experiment [8]. Further, the result in experiment [9] was inactive.
For the compound `COc1ccc(C(O)(c2cncnc2)C2CC2)cc1` (stereo not drawn), the Potency entry in [1] and in experiment [10] was “inactive” each time. In addition, the activation was -0.99% (inactive) in experiment [2] and -6.63% (inactive) in experiment [3]. Moreover, the result in experiment [7] and in [9] was inactive.
As for `CC(C)(C#N)N=NC(C)(C)C#N`, the activation in experiment [3] was 6.88% (inactive). Further, the Potency result in experiment [4], in experiment [6] and in experiment [10] was “inactive” each time. Moreover, the max response in [5] is 3.24%. For the same compound, the compound was called inactive in experiment [7] and in [9].
On to `C=CCC1=C(C)[C@@H](OC(=O)[C@@H]2[C@@H](C=C(C)C)C2(C)C)CC1=O`, for which the Potency entry in experiment [1] and in [4] was “inactive” each time. Moreover, the results for the activation in [2], in [3] and in [8] were 1.33% (inactive), 1.31% (inactive) and -0.0415% (inactive), respectively. In experiment [7], the compound was classed as inactive. In addition, the Potency in experiment [10] is 61.1 µM (active).
On to `CCCCC(CC)COC(=O)Cl` (stereo not drawn), for which the Potency result in experiment [1], in [4] and in experiment [10] was “inactive” each time. Besides, the activation in [2] was 1.19% (inactive); in [8], -0.442% (inactive). The compound was called inactive in [7] and in [9].
`C/C(=N\NC(=O)Nc1cc(F)cc(F)c1)c1ncccc1C(=O)O`: the Potency result in experiment [1], in experiment [4] and in [10] was “inactive” throughout. The activation was -2.37% (inactive) and 0.898% (inactive) in [2]; 10.9% (inactive) and -10.6% (inactive) in [3]; 0.367% (inactive) and -2.66% (inactive) in [8]. Moreover, the compound was called inactive in experiment [7].
With `CCN(CC)C(=O)C(C)Oc1cccc2ccccc12` (stereo not drawn), the Potency entry in [1] is “inactive”. The activation in [2] is -1.49% (inactive).
Consider `O=Nc1ccc(Nc2ccccc2)cc1`, for which, in experiment [11], the Potency entry is “inactive”. Moreover, the Potency in experiment [12] was 2.51 µM (active); in experiment [13] it was 6.31 µM (active); in [14], 3.98 µM (active); in experiment [15], 5.01 µM (active); in experiment [16], 7.94 µM (active); in experiment [17], 7.94 µM (active). In addition, in experiment [10], the Potency was 54.5 µM (active). The activation in experiment [2] was 15.6% (inactive). Moreover, the compound was called inactive in experiment [7].
As for `CCCCC(C#N)(Cn1cncn1)c1ccc(Cl)cc1` (stereo not drawn), in experiment [3], the activation is -4.2% (inactive) and -7.49% (inactive). Moreover, the Potency entry in experiment [4], in experiment [6] and in experiment [10] was “inactive” in each case. In experiment [5], the max response is 26.8%.
`Oc1ccc(C2(c3ccc(O)cc3)c3ccccc3-c3ccccc32)cc1`: the Potency in [1] was 28.2 µM (active); in [4], 44.7 µM (active). In addition, the activation in experiment [3] is -14.6% (inactive). In addition, the compound was called inactive in [7].
